Reference: PubChem BioAssay AID1466 (National Center for Advancing Translational Sciences (NCATS), 2008)
The whole screen tested about 200,000 compounds, of which about 10 (0.005%) were called active. Entries that show only a call come without a potency. About 8% were inconclusive and are not listed. Calls come from the whole dose curve; as a rule, active = well fitted inhibition curve with a large enough effect; inconclusive = small, poorly fitted or top-dose-only effect, or effect the other way, or another doubt; inactive = no such curve, though single readings can be large or run the other way. The sample as a whole holds a higher share of actives than the screen did.
Potency is the fitted concentration of half-maximal effect.

These compounds were tested against Lysosomal alpha-glucosidase (Homo sapiens) (UniProt P10253) (assay: qHTS Assay for Inhibitors of Human alpha-Glucosidase as a Potential Chaperone Treatment of Pompe Disease). Conditions: purified human GAA, 4-MU-alpha-glucoside fluorescence; series mostly up to 76.9 µM.
Excerpt: NIH Chemical Genomics Center [NCGC] NIH Molecular Libraries Probe Production centers Network [MLPCN] MLPCN Grant: 1R03MH084841-01 Assay Submitter (PI): Wei Zheng NCGC Assay Overview: Alpha-glucosidase is responsible for hydrolysis of terminal, non-reducing 1,4-linked alpha-D-glucose residues with release of alpha-D-glucose. It is a lysosomal hydrolase that is required for the degradation of a small percentage (1-3%) of cellular glycogen in human. Deficiency of this enzyme results in glycogen-storage disease type II (GSDII), also referred to as Pompe disease, an autosomal recessive disorder. Structurally normal glycogen is accumulated in lysosomes and cytoplasm in affected patients, primarily in muscle tissues. Excessive glycogen storage within lysosomes may interrupt normal functioning of other organelles and leads to cellular injury. In turn, this leads to enlargement and dysfunction of the entire organ involved (eg, cardiomyopathy and muscle weakness). It has reported that the improper folding and trafficking of alpha-glucosidase resulting from the genetic mutations may account for a significant number of Pompe patients. […] We optimized this alpha-glucosidase assay in 1536-well plate format for identifying the novel small molecule inhibitors with the structures other than the sugar analogs in order to develop the new pharmacological chaperones.
NCGC Assay Protocol Summary: This is a fluorogenic enzyme assay with 4-methylumbelliferyl-alpha-D-[…] as the substrate and human alpha-glucosidase as the enzyme preparation. Upon the hydrolysis of this fluorogenic substrate, the resulting product, 1. 4-methyllumbelliferone, can be excited at 365 nm and emits at 440 nm which can be detected by a standard fluorescence plate reader. Data were normalized to the controls for basal activity (without enzyme) and 100% activity (with enzyme). In the AC50 values were determined from concentration-response data modeled with the standard Hill equation. Assay buffer: 50 mM citric acid (titrated with potassium phosphate to pH 5.0), 0.005% Tween-20, pH 5.0. (pH 5.0 is an optimal condition for this enzyme assay) 1536-well assay protocol for the human alpha-glucosidase: (1) Add 2 ul/well of enzyme (4 nM final) (2) Add 23 nL compounds in DMSO solution. The final titration was 0.7 nM to 77 uM. (3) Add 1 ul of substrate (400 uM final) (4) Incubate at room temperature for 20 min. (5) Add 2 ul stop solution (1M NaOH and 1M Glycine mixture, pH 10) (6) Detect the assay plate in a ViewLux plate reader (PerkinElmer) with Ex=365 nm and Em=440nm. Keywords: Alpha-glucosidase, Pompe Disease, pharmacological chaperone, chaperone therapy, high throughput screening, alpha-glucosidase inhibitor, MLSMR, MLSCN, NIH Roadmap, qHTS and NCGC
In the case of CCOP(=O)(OCC)C(NC(=O)c1ccc(OC)cc1)C(Cl)(Cl)Cl (stereo not given), the Potency is reported as “inactive”.
With Cc1c(C(=O)O)cccc1-n1c(C)cc(/C=C2\C(=O)NC(=O)N(c3ccc4c(c3)OCO4)C2=O)c1C the Potency was “inactive”.
In the case of Cc1cc(/C=C2/C(=O)NC(=O)N(Cc3ccco3)C2=O)c(C)n1-c1ccc(C(=O)O)cc1, the Potency is reported as 31.6 µM (active).
In the case of CCN1CC2C3CCC(C)(O3)C2C1 (stereo not given), the Potency is reported as “inactive”.
In the case of Cc1ccc(-n2c(C)cc(/C=C3\C(=O)NC(=O)N(C)C3=O)c2C)cc1C, the Potency is reported as “inactive”.
